# Experimental data as given in PubChem BioAssay AID602124 (The Scripps Research Institute Molecular Screening Center, 2011).
# About 630 (48%) of roughly 1,300 compounds were called active. So high a share suggests a set chosen from earlier hits. These entries were drawn from the full list. Unmarked numbers belong to inactive results. Cut-off read from the data, not from the text of the source: active = inhibition above about 6.5%; inactive = the rest.
# Target: Tyrosine-protein kinase ABL1 (Homo sapiens) + Ras and Rab interactor 1 (Homo sapiens) (UniProt P00519+Q13671)
# Sequence (P00519 whole entry, looked up): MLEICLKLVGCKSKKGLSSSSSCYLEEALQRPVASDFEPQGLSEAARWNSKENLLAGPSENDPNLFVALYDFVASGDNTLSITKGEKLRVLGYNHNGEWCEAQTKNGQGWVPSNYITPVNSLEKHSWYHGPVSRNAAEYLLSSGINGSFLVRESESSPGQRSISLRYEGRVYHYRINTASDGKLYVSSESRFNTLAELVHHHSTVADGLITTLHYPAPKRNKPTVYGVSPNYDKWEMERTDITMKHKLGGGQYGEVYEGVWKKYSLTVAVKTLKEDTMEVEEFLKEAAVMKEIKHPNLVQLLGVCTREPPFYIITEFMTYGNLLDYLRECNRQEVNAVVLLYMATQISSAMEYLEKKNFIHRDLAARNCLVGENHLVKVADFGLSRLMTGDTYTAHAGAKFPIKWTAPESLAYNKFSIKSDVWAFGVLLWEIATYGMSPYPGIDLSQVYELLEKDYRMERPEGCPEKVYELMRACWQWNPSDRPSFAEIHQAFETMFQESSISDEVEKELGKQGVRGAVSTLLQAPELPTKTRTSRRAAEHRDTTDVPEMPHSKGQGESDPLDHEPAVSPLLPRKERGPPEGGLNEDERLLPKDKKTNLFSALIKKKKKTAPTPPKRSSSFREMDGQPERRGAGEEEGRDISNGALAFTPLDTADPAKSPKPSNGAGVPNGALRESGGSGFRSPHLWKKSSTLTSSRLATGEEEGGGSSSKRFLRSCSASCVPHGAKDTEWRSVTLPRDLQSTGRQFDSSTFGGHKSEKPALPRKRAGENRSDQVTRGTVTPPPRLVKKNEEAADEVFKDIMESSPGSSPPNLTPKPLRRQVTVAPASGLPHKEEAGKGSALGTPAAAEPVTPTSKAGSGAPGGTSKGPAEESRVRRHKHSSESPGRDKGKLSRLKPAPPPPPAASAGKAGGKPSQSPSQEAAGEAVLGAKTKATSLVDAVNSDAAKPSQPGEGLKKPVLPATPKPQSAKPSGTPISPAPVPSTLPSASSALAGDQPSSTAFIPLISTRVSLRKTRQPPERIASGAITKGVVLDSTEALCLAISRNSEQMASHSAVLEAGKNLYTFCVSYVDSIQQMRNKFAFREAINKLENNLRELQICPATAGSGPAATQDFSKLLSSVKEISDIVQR
# Sequence (Q13671 whole entry, looked up): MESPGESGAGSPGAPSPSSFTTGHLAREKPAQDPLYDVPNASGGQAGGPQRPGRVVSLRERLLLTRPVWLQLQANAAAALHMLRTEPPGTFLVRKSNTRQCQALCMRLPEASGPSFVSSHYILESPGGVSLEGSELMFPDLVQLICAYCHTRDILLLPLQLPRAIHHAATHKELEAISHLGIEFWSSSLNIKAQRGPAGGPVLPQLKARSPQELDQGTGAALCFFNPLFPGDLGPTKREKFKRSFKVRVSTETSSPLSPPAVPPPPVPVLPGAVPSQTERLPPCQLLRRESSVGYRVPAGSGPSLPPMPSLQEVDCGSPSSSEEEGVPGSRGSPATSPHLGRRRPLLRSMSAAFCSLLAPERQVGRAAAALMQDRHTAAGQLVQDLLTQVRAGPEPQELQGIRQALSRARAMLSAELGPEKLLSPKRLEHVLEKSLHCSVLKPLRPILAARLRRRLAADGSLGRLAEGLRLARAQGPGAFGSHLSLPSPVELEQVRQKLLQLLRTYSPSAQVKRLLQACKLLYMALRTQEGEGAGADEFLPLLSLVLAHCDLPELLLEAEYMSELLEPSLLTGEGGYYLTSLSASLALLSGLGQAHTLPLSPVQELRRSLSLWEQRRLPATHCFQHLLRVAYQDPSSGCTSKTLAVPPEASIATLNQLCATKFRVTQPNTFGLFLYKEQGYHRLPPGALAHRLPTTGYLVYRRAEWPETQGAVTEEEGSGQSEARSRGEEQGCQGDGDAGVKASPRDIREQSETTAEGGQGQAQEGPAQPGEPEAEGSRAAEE
# Assay: Rin1-Abl binding inhibitor retest, confirmation, biochemical, TR-FRET (AID 602124)
# Details: purified proteins, at 7.35 µM, active compounds read high
row,Structure (SMILES),inhibition
1,CCc1ccc(CN(C)C(C)C(=O)Nc2ccc(S(=O)(=O)N3CCCC3)cc2)cc1 (stereo not given),-1.11%
2,CN(C(=O)c1ccc(NC(=O)Cc2cccc(NC(=O)C3CCN(C(=O)c4ccccc4)CC3)c2)cc1)C1CC1,26% (active)
3,CCOC(=O)N1CCC(c2cc(=O)n(-c3ccccc3)[nH]2)CC1,-2.37%
4,NC1=CC(=O)C(=O)c2cccnc21,19.5% (active)
5,O=C(c1cn(-c2ccccc2)nc1-c1cc2ccccc2oc1=O)N1CCOCC1,-4.12%
6,CN(CC(=O)Nc1ccc(F)cc1)CC(=O)Nc1ccc(Cl)c(S(=O)(=O)N2CCOCC2)c1,0.32%
7,CC(OC(=O)c1ccccc1NCCO)C(=O)Nc1ccnn1C(C)C (stereo not given),53.2% (active)
8,Cc1nn(-c2ncc(C(F)(F)F)cc2Cl)c(=O)n1-c1ccccc1,-0.89%
9,O=C(Nc1ccc(OC(F)(F)F)cc1)c1ccc2c(c1)no[n+]2[O-],-0.65%
10,C#CCOCCOCCOCCNc1nc(N2CCN(C(=O)C(Cc3ccc(O)cc3)n3cc(C(N)CC(C)C)nn3)CC2)nc(N2CCN(C(=O)C(Cc3ccc(O)cc3)n3cc(C(N)C(C)CC)nn3)CC2)n1 (stereo not given),13.9% (active)
11,CCOc1ccc(CNC(=O)C2CCCN(c3nnc(C)c4c(C)n(-c5ccccc5)nc34)C2)cc1 (stereo not given),12.6% (active)
12,Cc1cccc(N(C)C(=O)CN2C(=O)COc3ccc(S(=O)(=O)N4CCCCCC4)cc32)c1,7.15% (active)
13,COc1cc(C(=S)N2CCOCC2)ccc1O,-2.83%
14,CC(=O)NC(c1cccs1)c1cc(Br)c2cccnc2c1O (stereo not given),15.9% (active)
15,CC(C)CNS(=O)(=O)c1ccc(C(=O)Nc2ccc3c(c2)OCO3)cc1,-0.58%
16,Cc1cc(NC(=O)CSCC(=O)NC(C)c2ccccc2)no1 (stereo not given),0.39%
17,O=C(NNc1c2ccccc2nc2ccccc12)c1cc2ccccc2cc1O,1.57%
18,C=CCn1cc(C(=O)NCc2ccc(Cl)cc2)c(=O)c2cc(S(=O)(=O)N(CC)CC)ccc21,0.48%
19,CSc1ncnc2c1ncn2CC(=O)C1CCC2C3CCC4=CC(=O)CCC4(C)C3CCC12C (stereo not given),11.9% (active)
20,C[C@@H]1CN([C@H](C)CO)S(=O)(=O)c2ccc(C#C[C@@H](C)O)cc2O[C@@H]1CN(C)Cc1ccc(-c2ccccc2)cc1,32.5% (active)
21,CCOc1ccc(-n2c(SCC(=O)NC3CCS(=O)(=O)C3)nnc2-c2cccnc2)cc1 (stereo not given),3.68%
22,OC[C@@H]1CN(Cc2ccc(Cl)cc2)C[C@H](n2cnc3c(NCc4ccncc4)ncnc32)O1,2.98%
23,CCOC(=O)N1CCN(C(=O)C2CCCN(c3ncnc4c3sc3cccc(F)c34)C2)CC1 (stereo not given),9.09% (active)
24,O=c1c2c(nc3n1CCCCC3)sc1c(O)cccc12,14.5% (active)
25,COC(=O)c1ccc(COC(=O)C2CCN(S(=O)(=O)c3c(Cl)cccc3Cl)CC2)o1,16.6% (active)
26,CCOC(=O)N1CCN(C(=O)C2CCN(c3ncnc4c3sc3cccc(F)c34)CC2)CC1,28.5% (active)
27,C=CCn1c2ccccc2c2nnc(SCc3[nH]c(=O)[nH]c3C(=O)CCCCC(=O)OCC)nc21,71.5% (active)
28,Cc1c(CC(=O)N2CCN(C(=O)C3COc4ccccc4O3)CC2)c(=O)oc2c(O)c(O)ccc12 (stereo not given),8.45% (active)

row,Structure (SMILES),inhibition
1,Oc1c(CN2CCN(c3ccc(F)cc3)CC2)cc(Cl)c2cccnc12,-0.1%
2,COc1ccc(CNC(=O)c2cc(C(=O)C3CC3)c[nH]2)cc1,1.47%
3,O=C(COc1ccc(S(=O)(=O)NCCc2ccccc2)cc1)N1CCCC1,-1.2%
4,CCOc1ccc(S(=O)(=O)N2CCCCC2)cc1NC(=O)CN1CCCC1c1cccs1 (stereo not given),0.05%
5,O=c1cc(CO)oc(CN2CCC(Cc3ccccc3)CC2)c1O,-3.76%
6,Cc1cc2ccccc2n1CCNC(=O)COc1ccc2ccccc2c1,0.15%
7,CN(C)c1ccc(N/C=C/C(=O)C(F)(F)F)cc1,-4.29%
8,O=C(CNCc1ccco1)Nc1cc(S(=O)(=O)N2CCOCC2)ccc1N1CCCC1,-1.42%
9,Nc1cc(=O)c2[nH]cnc2[nH]1,18.1% (active)
10,Cc1ccccc1CN1C[C@@H]2C[C@@H](c3ccc4nsnc4c3)N3CCC[C@@]23C1=O,22% (active)
11,O=c1ccc2c(-c3ccccc3S(=O)(=O)O)c3ccc(O)c(O)c3oc-2c1O,67% (active)
12,CN(Cc1c(F)cccc1Cl)C(=O)CNC(=O)c1ccc2c(c1)OCO2,45.8% (active)
13,Cc1ccccc1C(=O)N1CCC(C(=O)Nc2ccc(S(=O)(=O)N(C)C(C)C)cc2)CC1,9.43% (active)
14,CC(=O)Nc1ccc(CN2CCC(Oc3ccc(C(=O)N4CCCC4)cc3)CC2)cc1,3.99%
15,CCCn1c(N)c(C(=O)CSc2nnc(-c3cccnc3)n2-c2ccc(C)cc2C)c(=O)[nH]c1=O,13.8% (active)
16,NS(=O)(=O)c1ccc(CCNC(=O)Nc2ccc(Cl)cc2)cc1,-1.53%
17,CC(CCO)Nc1nc2c([nH]1)c(=O)n(C)c(=O)n2C (stereo not given),1.44%
18,COCCNC(=O)Nc1ccc2nc(-c3ccco3)c(-c3ccco3)nc2c1,5.72%
19,O=C(Nc1ccc(S(=O)(=O)Nc2ncccn2)cc1)c1cncc(Br)c1,1.84%
20,Oc1cccc2cc(-c3ccncc3)cnc12,20.6% (active)
21,CCc1cc2c(N3CCN(c4nnc(CC)s4)CC3)ncnc2s1,4.08%
22,C=C1c2c(Cl)ccc(O)c2C(O)=C2C(=O)[C@]3(O)C(O)=C(C(N)=O)C(=O)[C@@H](N(C)C)[C@@H]3[C@@H](O)C12 (stereo not given in full),13.9% (active)
23,Cc1ccc(C(NC(=O)C2CCN(CCOc3ccc(Cl)cc3Cl)CC2)c2ccccn2)cc1 (stereo not given),0.23%
24,Nc1nc2n(n1)C(c1ccco1)CC(c1ccc(Cl)c(Cl)c1)N2 (stereo not given),0.66%
25,O=C(CC1SCCNC1=O)Nc1ccc(Cl)cc1 (stereo not given),12.1% (active)
26,CCOC(=O)CN(C(=O)COc1nc(C)cc(C)c1C#N)c1ccc(Cl)cc1,0.28%
27,Cc1ccc(-n2c(SCC(=O)NCc3ccc4c(c3)OCO4)nnc2-c2cccnc2)c(C)c1,12.5% (active)
